About 8,800 targets were measured; listed, in parts, are those with a hit and a random draw of the rest. About 0.5% of all pairs of compound and target were hits.
Legend:
Experiment in all cases: log2 fold change, soluble protein after heating vs DMSO (PISA); higher = thermal stabilisation; K562 lysate, 10 uM; active = over 0.2 and 3.5 SD of the protein, either way, in both replicates (recomputed)
vemurafenib = compound: CCCS(=O)(=O)Nc1ccc(F)c(C(=O)c2c[nH]c3ncc(-c4ccc(Cl)cc4)cc23)c1F [vemurafenib]
How it was run: (§1)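 Values give the log-two fold change in thermal stability against solvent controls, from duplicates. Crude K562 extract at 1 mg/mL protein, made by dounce homogenisation in PBS pH 7.4 with 1 mM MgCl2, was treated with 10 μM compound for 30 min. After 3 min heating across 48°C-58°C, aliquots were pooled, adjusted to 0.5% NP-40 at 4°C and centrifuged at 21,000xg for 90 min. The supernatant was measured by TMTpro 16plex LC-MS/MS with channel sums equalised.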

[1] = compound: CCCS(=O)(=O)Nc1ccc(F)c(C(=O)c2c[nH]c3ncc(Cl)cc23)c1F
How it was run: as §1

barasertib = compound: CCN(CCCOc1ccc2c(Nc3cc(CC(=O)Nc4cccc(F)c4)[nH]n3)ncnc2c1)CCOP(=O)(O)O [barasertib]
How it was run: as §1

[2] = compound: CC[C@@H]1C(=O)N(C)c2cnc(Nc3ccc(C(=O)NC4CCN(C)CC4)cc3OC)nc2N1C1CCCC1
How it was run: as §1

volasertib = compound: CC[C@@H]1C(=O)N(C)c2cnc(Nc3ccc(C(=O)N[C@H]4CC[C@H](N5CCN(CC6CC6)CC5)CC4)cc3OC)nc2N1C(C)C [volasertib]
How it was run: as §1

[3] = compound: CCn1c(C(=O)N(C2CC2)C2CC2)cc2c3c(ncn3C)c(Nc3cc(C)n(C)n3)nc21
How it was run: as §1

[4] = compound: CCn1cc(-c2ccnc3[nH]c(-c4cccc(CN(C)C)c4)cc23)c(-c2ccc(NC(=O)N(C)C)cc2)n1
How it was run: as §1

[5] = compound: CN1CCC(CNc2ccc3ncc(-c4cccc(OC(F)(F)F)c4)n3n2)CC1
How it was run: as §1

saracatinib = compound: CN1CCN(CCOc2cc(OC3CCOCC3)c3c(Nc4c(Cl)ccc5c4OCO5)ncnc3c2)CC1 [saracatinib]
How it was run: as §1

sotrastaurin = compound: CN1CCN(c2nc(C3=C(c4c[nH]c5ccccc45)C(=O)NC3=O)c3ccccc3n2)CC1 [sotrastaurin]
How it was run: as §1

alvocidib = compound: CN1CC[C@H](c2c(O)cc(O)c3c(=O)cc(-c4ccccc4Cl)oc23)[C@H](O)C1 [alvocidib]
How it was run: as §1

Tubastatin A = compound: CN1CCc2c(c3ccccc3n2Cc2ccc(C(=O)NO)cc2)C1 [Tubastatin A]
How it was run: as §1

[6] = compound: CNC(=O)C1=CC=CC=C1NC2=NC(=NC=C2Cl)NC3=C(C=C(C=C3)N4CCOCC4)OC
How it was run: as §1

defactinib = compound: CNC(=O)c1ccc(Nc2ncc(C(F)(F)F)c(NCc3nccnc3N(C)S(C)(=O)=O)n2)cc1 [defactinib]
How it was run: as §1

[7] = compound: CNc1nc(-c2ccc3c(N)n[nH]c3c2)cc(N2C[C@@H](C(=O)NC3CCCCC3)CC[C@H]2C)n1
How it was run: as §1

encorafenib = compound: COC(=O)N[C@@H](C)CNc1nccc(-c2cn(C(C)C)nc2-c2cc(Cl)cc(NS(C)(=O)=O)c2F)n1 [encorafenib]
How it was run: as §1

[8] = compound: COC(=O)[C@H](CCSC)NC(=O)C1=C(C=C(C=C1)NC[C@H](CS)N)C2=CC=CC=C2
How it was run: as §1

alisertib = compound: COc1cc(Nc2ncc3c(n2)-c2ccc(Cl)cc2C(c2c(F)cccc2OC)=NC3)ccc1C(=O)O [alisertib]
How it was run: as §1

[9] = compound: COc1cc2nc(-c3cc(F)ccc3O)nc(N[C@@H]3CNC[C@H]3C(C)(C)O)c2cc1OC
How it was run: as §1

gefitinib = compound: COc1cc2ncnc(Nc3ccc(F)c(Cl)c3)c2cc1OCCCN1CCOCC1 [gefitinib]
How it was run: as §1

Measured: log2 fold change

UFSP2 (UniProt Q9NUQ7)
inactive: vemurafenib 0.074 | [1] -0.018 | barasertib -0.019 | [2] 0.072 | volasertib -0.071 | [3] 0.016 | [4] -0.011 | [5] 0.002 | saracatinib 0.036 | sotrastaurin 0.018 | alvocidib 0.034 | Tubastatin A 0.024 | [6] -0.045 | defactinib 0.022 | [7] -0.036 | encorafenib 0.031 | [8] 0.055 | alisertib 0.019 | [9] 0.035 | gefitinib -0.031

TUBA1B (UniProt P68363)
Sequence of UniProt P68363 (P68363 whole entry, looked up): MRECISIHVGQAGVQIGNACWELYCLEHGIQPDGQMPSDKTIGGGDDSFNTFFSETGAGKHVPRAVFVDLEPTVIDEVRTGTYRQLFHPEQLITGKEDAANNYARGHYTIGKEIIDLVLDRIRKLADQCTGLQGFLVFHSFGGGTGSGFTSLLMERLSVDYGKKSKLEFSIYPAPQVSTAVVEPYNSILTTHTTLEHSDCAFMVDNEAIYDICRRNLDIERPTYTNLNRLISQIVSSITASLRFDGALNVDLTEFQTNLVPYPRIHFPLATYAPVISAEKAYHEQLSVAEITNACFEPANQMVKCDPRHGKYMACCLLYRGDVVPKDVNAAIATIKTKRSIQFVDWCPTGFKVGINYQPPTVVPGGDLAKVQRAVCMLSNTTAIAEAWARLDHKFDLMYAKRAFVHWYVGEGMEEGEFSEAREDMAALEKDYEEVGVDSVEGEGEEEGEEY
inactive: vemurafenib 0.009 | [1] 0 | barasertib 0.013 | [2] -0.02 | volasertib -0.046 | [3] 0.013 | [4] -0.008 | [5] -0.011 | saracatinib 0.003 | sotrastaurin 0.017 | alvocidib -0.027 | Tubastatin A -0.056 | [6] 0.019 | defactinib -0.03 | [7] 0.003 | encorafenib -0.004 | [8] 0.085 | alisertib 0.026 | [9] -0.004 | gefitinib 0.013

TBRG4 (UniProt Q969Z0)
inactive: vemurafenib -0.016 | [1] 0.008 | barasertib 0.051 | [2] -0.075 | volasertib -0.079 | [3] 0.048 | [4] 0.052 | [5] -0.128 | saracatinib 0.026 | sotrastaurin 0.013 | alvocidib 0.017 | Tubastatin A -0.089 | [6] 0.007 | defactinib 0.071 | [7] -0.018 | encorafenib 0.01 | [8] -0.013 | alisertib 0.037 | [9] -0.008 | gefitinib -0.015

TRIM11 (UniProt Q96F44)
Sequence of UniProt Q96F44 (Q96F44 whole entry, looked up): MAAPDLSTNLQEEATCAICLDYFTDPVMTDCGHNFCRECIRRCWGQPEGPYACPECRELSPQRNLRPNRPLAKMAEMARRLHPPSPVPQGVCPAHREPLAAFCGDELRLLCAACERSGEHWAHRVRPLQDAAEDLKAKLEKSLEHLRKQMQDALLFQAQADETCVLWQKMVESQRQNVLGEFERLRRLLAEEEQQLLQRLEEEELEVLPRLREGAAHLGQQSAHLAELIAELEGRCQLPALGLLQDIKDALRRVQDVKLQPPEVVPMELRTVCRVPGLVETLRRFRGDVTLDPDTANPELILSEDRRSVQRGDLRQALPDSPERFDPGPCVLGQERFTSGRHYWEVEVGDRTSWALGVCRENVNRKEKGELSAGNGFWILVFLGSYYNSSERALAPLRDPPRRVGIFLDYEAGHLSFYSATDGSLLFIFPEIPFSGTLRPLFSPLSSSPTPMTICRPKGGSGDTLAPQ
inactive: vemurafenib -0.049 | [1] -0.018 | barasertib -0.034 | [2] -0.001 | volasertib -0.043 | [3] 0.022 | [4] 0.024 | [5] 0.009 | saracatinib 0.024 | sotrastaurin -0.009 | alvocidib -0.015 | Tubastatin A -0.021 | [6] 0.037 | defactinib 0.016 | [7] -0.007 | encorafenib 0.029 | [8] 0.053 | alisertib -0.026 | [9] -0.055 | gefitinib 0.004

TBCE (UniProt Q15813)
Sequence of UniProt Q15813 (Q15813 whole entry, looked up): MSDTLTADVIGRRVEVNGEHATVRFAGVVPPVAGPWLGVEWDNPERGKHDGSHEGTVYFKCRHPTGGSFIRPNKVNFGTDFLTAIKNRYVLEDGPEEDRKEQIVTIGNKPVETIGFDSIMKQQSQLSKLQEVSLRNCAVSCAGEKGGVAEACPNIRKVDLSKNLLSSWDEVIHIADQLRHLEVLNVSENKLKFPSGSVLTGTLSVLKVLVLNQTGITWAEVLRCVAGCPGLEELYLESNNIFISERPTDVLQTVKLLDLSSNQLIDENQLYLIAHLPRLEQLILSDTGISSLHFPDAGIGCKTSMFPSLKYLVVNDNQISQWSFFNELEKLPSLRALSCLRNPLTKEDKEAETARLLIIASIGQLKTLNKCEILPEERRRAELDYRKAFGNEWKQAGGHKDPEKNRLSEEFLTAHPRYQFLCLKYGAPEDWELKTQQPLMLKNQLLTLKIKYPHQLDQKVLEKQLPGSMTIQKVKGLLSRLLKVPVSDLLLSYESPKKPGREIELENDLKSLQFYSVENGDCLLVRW
inactive: vemurafenib 0.04 | [1] 0.015 | barasertib 0.024 | [2] -0.065 | volasertib -0.082 | [3] 0.048 | [4] -0.044 | [5] -0.023 | saracatinib 0.013 | sotrastaurin 0.001 | alvocidib -0.008 | Tubastatin A -0.162 | [6] -0.026 | defactinib 0.031 | [7] -0.028 | encorafenib -0.008 | alisertib -0.008 | [9] -0.006 | gefitinib -0.006
active: [8] 0.265

TPX2 (UniProt Q9ULW0)
Sequence of UniProt Q9ULW0 (Q9ULW0 whole entry, looked up): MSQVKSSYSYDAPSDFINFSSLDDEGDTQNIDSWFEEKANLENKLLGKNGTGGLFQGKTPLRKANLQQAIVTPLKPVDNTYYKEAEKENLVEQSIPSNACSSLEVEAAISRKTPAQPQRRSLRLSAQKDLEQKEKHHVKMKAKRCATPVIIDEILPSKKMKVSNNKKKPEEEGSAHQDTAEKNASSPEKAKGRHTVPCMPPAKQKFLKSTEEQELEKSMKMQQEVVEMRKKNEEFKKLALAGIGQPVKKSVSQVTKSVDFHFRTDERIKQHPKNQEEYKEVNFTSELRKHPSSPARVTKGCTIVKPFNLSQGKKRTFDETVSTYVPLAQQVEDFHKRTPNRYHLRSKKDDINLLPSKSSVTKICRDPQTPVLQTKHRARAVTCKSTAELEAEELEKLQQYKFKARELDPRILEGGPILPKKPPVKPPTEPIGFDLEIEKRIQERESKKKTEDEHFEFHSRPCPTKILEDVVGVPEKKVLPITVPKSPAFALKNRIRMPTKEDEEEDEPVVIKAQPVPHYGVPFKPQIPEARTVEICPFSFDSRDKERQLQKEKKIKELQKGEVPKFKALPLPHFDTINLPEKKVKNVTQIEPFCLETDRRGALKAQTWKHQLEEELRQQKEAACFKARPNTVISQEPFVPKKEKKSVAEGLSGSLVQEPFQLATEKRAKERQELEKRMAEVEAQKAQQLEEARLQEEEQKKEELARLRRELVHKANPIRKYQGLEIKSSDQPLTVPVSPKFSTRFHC
inactive: vemurafenib -0.006 | [1] -0.013 | barasertib -0.036 | [2] 0.093 | volasertib 0.012 | [3] -0.035 | [4] 0.04 | [5] -0.007 | saracatinib 0.03 | sotrastaurin -0.016 | alvocidib -0.002 | Tubastatin A -0.129 | [6] 0.014 | defactinib 0.01 | [7] 0.045 | encorafenib 0.041 | alisertib 0.043 | [9] -0.027 | gefitinib 0.012
active: [8] -0.215

TCF12 isoform 3 (UniProt Q99081)
Sequence of UniProt Q99081 (Q99081 whole entry, looked up): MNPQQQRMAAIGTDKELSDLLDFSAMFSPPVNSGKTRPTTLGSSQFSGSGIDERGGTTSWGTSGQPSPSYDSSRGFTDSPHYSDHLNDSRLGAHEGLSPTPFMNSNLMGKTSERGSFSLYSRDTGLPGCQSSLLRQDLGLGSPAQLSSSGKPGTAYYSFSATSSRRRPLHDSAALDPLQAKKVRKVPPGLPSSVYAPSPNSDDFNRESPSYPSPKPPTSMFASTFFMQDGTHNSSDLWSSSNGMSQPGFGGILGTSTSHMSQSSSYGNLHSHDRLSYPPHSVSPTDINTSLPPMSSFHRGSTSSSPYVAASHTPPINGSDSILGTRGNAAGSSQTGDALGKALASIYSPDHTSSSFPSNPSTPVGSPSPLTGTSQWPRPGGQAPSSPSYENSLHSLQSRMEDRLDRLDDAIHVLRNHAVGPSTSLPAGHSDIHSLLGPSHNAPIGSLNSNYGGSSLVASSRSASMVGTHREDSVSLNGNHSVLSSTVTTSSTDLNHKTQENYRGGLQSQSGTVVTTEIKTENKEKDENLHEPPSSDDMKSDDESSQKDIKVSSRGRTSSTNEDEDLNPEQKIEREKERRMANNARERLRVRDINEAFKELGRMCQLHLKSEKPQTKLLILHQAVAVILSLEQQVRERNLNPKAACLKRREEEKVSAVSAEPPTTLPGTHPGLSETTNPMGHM
inactive: vemurafenib 0.008 | [1] -0.068 | barasertib -0.037 | [2] 0.034 | volasertib -0.094 | [3] 0.017 | [4] -0.04 | [5] 0.079 | saracatinib 0.043 | sotrastaurin -0.054 | alvocidib -0.045 | Tubastatin A -0.129 | [6] 0.009 | defactinib -0.007 | [7] -0.013 | encorafenib 0.039 | [8] -0.043 | alisertib 0.004 | [9] -0.025 | gefitinib 0.028

TOE1 (UniProt Q96GM8)
inactive: vemurafenib 0.052 | [1] 0.018 | barasertib -0.053 | [2] -0.051 | volasertib -0.031 | [3] -0.042 | [4] -0.022 | [5] -0.005 | saracatinib -0.029 | sotrastaurin 0.007 | alvocidib -0.01 | Tubastatin A -0.136 | [6] 0.027 | defactinib 0.019 | [7] -0.044 | encorafenib -0.034 | [8] 0.165 | alisertib -0.041 | [9] -0.011 | gefitinib -0.047

TUBB4B (UniProt P68371)
inactive: vemurafenib 0.006 | [1] 0.004 | barasertib -0.092 | [2] -0.032 | volasertib -0.034 | [3] 0.005 | [4] -0.134 | [5] -0.011 | saracatinib 0.03 | sotrastaurin -0.021 | alvocidib 0.032 | Tubastatin A -0.017 | [6] 0.024 | defactinib 0.018 | [7] -0.039 | encorafenib -0.03 | [8] 0.067 | alisertib 0.019 | [9] -0.013 | gefitinib -0.028

TPP2 (UniProt Q5VZU9)
inactive: vemurafenib 0.003 | [1] 0.061 | barasertib -0.002 | [2] 0.014 | volasertib 0.003 | [3] -0.005 | [4] -0.147 | [5] 0.088 | saracatinib -0.022 | sotrastaurin 0.044 | alvocidib -0.099 | Tubastatin A -0.121 | [6] 0.092 | defactinib 0.062 | [7] 0.068 | encorafenib -0.076 | [8] 0.058 | alisertib 0.006 | [9] 0.076 | gefitinib 0.011

TMEM87B (UniProt Q96K49)
inactive: vemurafenib -0.004 | [1] 0.047 | barasertib 0.091 | [2] 0.018 | volasertib 0.005 | [3] -0.006 | [4] 0.074 | [5] -0.032 | saracatinib -0.166 | sotrastaurin 0.026 | alvocidib 0.035 | Tubastatin A 0.044 | [6] -0.035 | defactinib -0.032 | [7] -0.045 | encorafenib -0.055 | [8] 0.017 | alisertib 0.004 | [9] 0.031 | gefitinib 0.018

TSFM (UniProt P43897)
inactive: vemurafenib -0.007 | [1] 0.005 | barasertib 0.031 | [2] -0.041 | volasertib -0.089 | [3] 0.006 | [4] 0.081 | [5] -0.05 | saracatinib -0.014 | sotrastaurin -0.012 | alvocidib 0.036 | Tubastatin A -0.088 | [6] 0.017 | defactinib 0.015 | [7] 0.01 | encorafenib -0.017 | [8] 0.13 | alisertib -0.021 | [9] 0.017 | gefitinib 0.018

TUBB (UniProt P07437)
inactive: vemurafenib 0.018 | [1] 0.003 | barasertib -0.051 | [2] -0.02 | volasertib -0.063 | [3] -0.017 | [4] -0.041 | [5] 0.004 | saracatinib 0.029 | sotrastaurin 0.017 | alvocidib 0.01 | Tubastatin A -0.035 | [6] -0.001 | defactinib 0.007 | [7] 0.007 | encorafenib -0.013 | [8] 0.081 | alisertib 0.014 | [9] -0.012 | gefitinib -0.031

THOC5 (UniProt Q13769)
inactive: vemurafenib 0.005 | [1] 0.013 | barasertib -0.023 | [2] -0.031 | volasertib -0.008 | [3] 0.008 | [4] 0.02 | [5] -0.008 | saracatinib 0.024 | sotrastaurin 0.013 | alvocidib -0.027 | Tubastatin A -0.025 | [6] -0.021 | defactinib -0.008 | [7] -0.016 | encorafenib 0.005 | [8] 0.062 | alisertib 0.059 | [9] 0.006 | gefitinib -0.018

TUBGCP3 (UniProt Q96CW5)
Sequence of UniProt Q96CW5 (Q96CW5 whole entry, looked up): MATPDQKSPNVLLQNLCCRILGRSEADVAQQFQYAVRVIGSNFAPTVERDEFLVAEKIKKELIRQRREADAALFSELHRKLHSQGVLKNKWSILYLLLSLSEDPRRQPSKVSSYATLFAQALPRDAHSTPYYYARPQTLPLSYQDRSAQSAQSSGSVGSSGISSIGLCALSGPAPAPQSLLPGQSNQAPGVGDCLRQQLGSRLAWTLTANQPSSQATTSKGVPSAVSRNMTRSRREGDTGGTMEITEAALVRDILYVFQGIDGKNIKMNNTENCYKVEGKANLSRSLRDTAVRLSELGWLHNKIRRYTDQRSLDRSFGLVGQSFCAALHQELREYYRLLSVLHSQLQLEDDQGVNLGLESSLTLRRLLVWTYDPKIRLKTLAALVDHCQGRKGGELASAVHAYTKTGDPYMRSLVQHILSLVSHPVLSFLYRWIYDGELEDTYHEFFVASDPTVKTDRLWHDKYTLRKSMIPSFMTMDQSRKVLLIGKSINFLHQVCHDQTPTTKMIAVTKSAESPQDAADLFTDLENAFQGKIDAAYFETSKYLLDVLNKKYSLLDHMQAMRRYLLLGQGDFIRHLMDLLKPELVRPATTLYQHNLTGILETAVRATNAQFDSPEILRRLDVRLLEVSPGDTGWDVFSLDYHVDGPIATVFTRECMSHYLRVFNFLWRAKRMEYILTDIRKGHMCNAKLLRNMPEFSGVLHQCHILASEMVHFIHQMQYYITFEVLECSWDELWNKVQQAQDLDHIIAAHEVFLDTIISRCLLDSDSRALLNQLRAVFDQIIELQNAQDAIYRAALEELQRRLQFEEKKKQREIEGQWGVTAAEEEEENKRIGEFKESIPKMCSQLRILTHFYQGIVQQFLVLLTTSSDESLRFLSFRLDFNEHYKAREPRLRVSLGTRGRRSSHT
inactive: vemurafenib -0.013 | [1] 0.026 | barasertib -0.078 | [2] 0.001 | volasertib -0.039 | [3] 0.028 | [4] -0.016 | [5] 0.015 | saracatinib 0.002 | sotrastaurin 0.01 | alvocidib -0.003 | Tubastatin A -0.094 | [6] 0.026 | defactinib 0.022 | [7] -0.024 | encorafenib 0.024 | [8] 0.011 | alisertib 0.044 | [9] -0.017 | gefitinib 0.056

TTI1 (UniProt O43156)
Sequence of UniProt O43156 (O43156 whole entry, looked up): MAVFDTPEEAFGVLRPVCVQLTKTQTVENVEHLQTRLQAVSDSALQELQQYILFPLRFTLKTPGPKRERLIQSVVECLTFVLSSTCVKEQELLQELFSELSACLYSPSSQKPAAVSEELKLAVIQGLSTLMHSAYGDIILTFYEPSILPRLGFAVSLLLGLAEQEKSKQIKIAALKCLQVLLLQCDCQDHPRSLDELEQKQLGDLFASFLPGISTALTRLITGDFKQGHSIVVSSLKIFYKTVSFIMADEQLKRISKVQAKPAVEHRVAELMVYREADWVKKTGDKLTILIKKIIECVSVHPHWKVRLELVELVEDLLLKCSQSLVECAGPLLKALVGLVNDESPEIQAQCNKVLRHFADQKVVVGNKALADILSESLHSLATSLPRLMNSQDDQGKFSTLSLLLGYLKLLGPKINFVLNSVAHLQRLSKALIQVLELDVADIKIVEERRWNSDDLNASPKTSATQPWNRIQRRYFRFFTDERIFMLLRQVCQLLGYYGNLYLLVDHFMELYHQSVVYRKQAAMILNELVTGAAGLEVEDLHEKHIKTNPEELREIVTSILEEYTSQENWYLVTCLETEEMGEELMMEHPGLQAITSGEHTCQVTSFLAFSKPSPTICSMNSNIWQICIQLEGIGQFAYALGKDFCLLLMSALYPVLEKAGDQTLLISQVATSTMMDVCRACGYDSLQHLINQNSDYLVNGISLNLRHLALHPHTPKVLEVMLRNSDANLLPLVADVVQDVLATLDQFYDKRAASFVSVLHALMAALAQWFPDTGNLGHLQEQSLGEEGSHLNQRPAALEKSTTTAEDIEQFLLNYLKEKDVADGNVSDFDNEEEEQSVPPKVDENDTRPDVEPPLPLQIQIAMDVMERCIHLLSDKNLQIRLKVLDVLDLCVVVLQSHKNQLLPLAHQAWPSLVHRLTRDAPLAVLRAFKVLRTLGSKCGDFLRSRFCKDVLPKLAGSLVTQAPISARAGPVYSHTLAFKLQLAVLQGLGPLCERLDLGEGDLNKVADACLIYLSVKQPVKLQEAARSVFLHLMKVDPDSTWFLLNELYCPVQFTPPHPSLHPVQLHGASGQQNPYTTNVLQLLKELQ
inactive: vemurafenib 0.006 | [1] -0.012 | barasertib 0.055 | [2] -0.093 | volasertib -0.026 | [3] 0.006 | [4] -0.074 | [5] 0.019 | saracatinib -0.003 | sotrastaurin 0.006 | alvocidib 0 | Tubastatin A -0.163 | [6] 0.015 | defactinib 0.022 | [7] -0.035 | encorafenib 0.022 | [8] 0.026 | alisertib -0.013 | [9] -0.011 | gefitinib -0.016

Reference: the supplement of paper PMC10849652
